Test results from PubChem BioAssay (NCATS).
Results filed as inconclusive are left out. A number with no mark means an inactive call. Calls of active or inactive are those of the source. The call rests on the fitted dose curve; in most records, active means well fitted inhibition curve with a large enough effect; inconclusive means small, poorly fitted or top-dose-only effect; inactive means flat fitted curve, though single readings scatter.

tested on: KB-3-1; assay: Cytotoxic Profiling of Annotated Libraries Using Quantitative High-Throughput Screening (AID 1296008); settings: Five cell lines viability, CellTiter-Glo ATP luminescence, 48-72 h; max response: hits give low values; further: nearly all actives have a fitted effect of over 60% in size
Excerpt: Cell-based phenotypic screening is a commonly used approach to discover biological pathways, novel drug targets, chemical probes and high-quality hit-to-lead molecules. Many hits identified from high-throughput screening campaign are ruled out through a series of follow-up potency, selectivity/specificity, and cytotoxicity assays. Prioritization of molecules with little or no cytotoxicity for a more in-depth downstream evaluation influence the future direction of projects, so cytotoxicity profiling of the screening libraries at early stage is essential for increasing the likelihood of candidate success. […] For the annotated library, we also examined the primary targets and mechanistic pathways regularly associated with cell death. To our knowledge, this is the first study to use high-throughput screening to profile large libraries for cytotoxicity assessment in both normal and cancer cell lines. In summary, the results generated here constitutes a valuable resource for the scientific community and provides insight on identifying cytotoxic compounds with particular mechanisms of action, and prioritizing compounds with suitable cytotoxicity profile for further evaluation.
A pintool (Kalypsys) was used to transfer 23 nL of compound solution to the 1536-well assay plates. After 48 or 72 hr incubation at 37 degree Celsius, 5% CO2 and 95% humidity, 2.5 uL of CellTiter-Glo (Promega) was dispensed into each well using a dispenser (Aspect Automation, St. Paul, MN) with solenoid valves (Lee Valves, Westbrook CT). Plates were left at room temperature for 10 min before imaging the ATP-coupled luminescence using a ViewLux microplate imager (PerkinElmer, Waltham, MA).
On the % scale 0 is the no-effect control and ±100 the full control effect.

Structure (SMILES) | max response | outcome
NC(=O)N1c2ccccc2C=Cc2ccccc21 | -5.38% | 
CC(C)(C)NCC(O)c1cc(O)cc(O)c1 (stereo not given) | -2.33% | 
CCCCCN(CCCCC)C(=O)C(CCC(=O)O)NC(=O)c1ccc(Cl)c(Cl)c1 (stereo not given) | -8.56% | 
CCc1cccc(N(C)C(N)=Nc2cccc3ccccc23)c1 | -7.55% | 
CCN(CC)CC(=O)Nc1c(C)cccc1C | -0.324% | 
CN(C)C/C=C(/c1ccc(Br)cc1)c1cccnc1 | -12.9% | 
CC(N=C(NC#N)Nc1ccncc1)C(C)(C)C (stereo not given) | -0.411% | 
COc1ccc(CCN(C)CCCC(C#N)(c2cc(OC)c(OC)c(OC)c2)C(C)C)cc1OC (stereo not given) | -0.362% | 
O=C(CCCN1CCC(O)(c2cccc(C(F)(F)F)c2)CC1)c1ccc(F)cc1 | -16.4% | 
Brc1c(NC2=NCCN2)ccc2nccnc12 | -13.6% | 
CCCN1C[C@H](CSC)C[C@@H]2c3cccc4[nH]cc(c34)C[C@H]21 | 9.69% | inactive
CN(C(=O)CCCOc1ccc2[nH]c(=O)ccc2c1)C1CCCCC1 | -8.72% | 
Cc1nc2c([nH]1)c(=O)n(C)c(=O)n2Cc1ccco1 | 16.5% | 
NS(=O)(=O)c1cc2c(cc1Cl)NC(C1CC3C=CC1C3)NS2(=O)=O (stereo not given) | -20.4% | 
CCN(Cc1ccncc1)C(=O)C(CO)c1ccccc1 (stereo not given) | 6.96% | 
COC(=O)[C@@H](N)Cc1ccc(O)c(O)c1 | -3.59% | 
CCOC(=O)C1=C(C)NC(C)=C(C(=O)OC)C1c1cccc(Cl)c1Cl (stereo not given) | -8.74% | 
CC(C)NNC(=O)c1ccncc1 | -1.28% | 
NC(=O)c1ncn([C@@H]2O[C@H](CO)[C@@H](O)[C@H]2O)c1O | 8.08% | 
O=C(O)CN(CCN(CC(=O)O)CC(=O)O)CCN(CC(=O)O)CC(=O)O | 28.9% | 

Structure (SMILES) | max response | outcome
CCc1c(C)[nH]c2c1C(=O)C(CN1CCOCC1)CC2 (stereo not given) | -8.21% | 
Cc1nc2sccn2c(=O)c1CCN1CCC(=C(c2ccc(F)cc2)c2ccc(F)cc2)CC1 | -12.7% | 
C[C@]12CC[C@@H]3c4ccc(O)cc4C[C@@H](CCCCCCCCCS(=O)CCCC(F)(F)C(F)(F)F)[C@H]3[C@@H]1CC[C@@H]2O (stereo not given in full) | 3.54% | 
Cc1nnc(SCC2=C(C(=O)O)N3C(=O)[C@@H](NC(=O)Cn4cnnn4)[C@H]3SC2)s1 | 4.46% | 
CCCCNc1ccc(C(=O)OCCN(C)C)cc1 | 0.24% | 
CCOC(=O)c1cnc2c(cnn2CC)c1NN=C(C)C | 7.56% | 
CCN(CC)CCNC(=O)c1cc(S(C)(=O)=O)ccc1OC | 6.27% | 
O=C(O)CCCCCCCC(=O)O | -3.68% | 
N[C@@H](COP(=O)(O)O)C(=O)O | -0.563% | 
CCOC(=O)C1=C(C)NC(C)=C(C(=O)OC)C1c1cccc([N+](=O)[O-])c1 (stereo not given) | -12.8% | 
CN(C)CCCN1c2ccccc2Sc2ccccc21 | -0.491% | 
Cc1ccc(/C(=C\CN2CCCC2)c2ccccn2)cc1 | 18.1% | 
CCCC(C(=O)OCCN(CC)CC)(c1ccccc1)c1ccccc1 | -8.71% | 
c1cc(CN2CCCCC2)cc(OCCCNc2nc3ccccc3s2)c1 | -9.4% | 
O=C1CC2(CCCC2)CC(=O)N1CCCCN1CCN(c2ncccn2)CC1 | -1.42% | 
CC(=O)Oc1cc(C(C)C)c(OCCN(C)C)cc1C | 3.97% | 
Nc1nc(N)c2nc(-c3ccccc3)c(N)nc2n1 | -2.1% | 
CC(C)[N+](C)(CCOC(=O)C1c2ccccc2Oc2ccccc21)C(C)C | -0.425% | 
Cc1nc2ccccn2c(=O)c1CCN1CCC(C(=O)c2ccc(F)cc2)CC1 | -5.16% | 
